Screening data from PubChem.
This is a sample that favours compounds with a hit; in the whole collection about 8% have one here.
LASV entry inh: blocks Lassa virus binding or cell entry | Potency, µM (series often up to 49.2 µM), inactives show at the top dose activity change, negative = inhibition, usual class: inhibitors | actives 4.1% (n = 18,000) | AID 720533 | Lassa virus pseudotyped entry inhibition, cell-based qHTS
Marburg entry: Marburg virus entry inhibition; Marburg virus pseudotype entry/binding inhibition, cell-based; Potency, µM (titrated, usually from 49.2 µM), without a hit: at the highest dose activity change, negative = inhibition, most hits filed as inhibitors; actives 6.5% (n = 18,000); AID 720532
* marks the source's active call; other numbers are inactive results; u = inconclusive; x = not tested or not shown; + = active, no number; ! = a repeat was not active; [ ] = remark or other dose. Calls come from the whole dose curve; tested in HEK293 cells. % is set by controls: 0 for no effect and ±100 for the full control effect; potency is the fitted concentration of half-maximal effect.

SMILES	LASV entry inh	Marburg entry
Cc1ccc(C(=O)NC2CCCCC2)cc1-c1ccc(C(=O)NCC2CC2)cc1	x	-1%
NC(=NC1C2CC3CC(C2)CC1C3)Nc1ccc(I)cc1 (configuration not stated)	8.9µM*	11µM*
Cc1ccc(C(C)C)cc1-n1nnc(-c2cccc(Cc3ccc4ccccc4c3)c2)c1C(C)O (configuration not stated)	-33%	u
COc1ccc(CN2CCOc3c(cc(-c4ccc(OC)nn4)cc3OC)C2)c(O)c1	-21%	-19%
Cc1ncc2c(c1CNC(=O)c1cncs1)CCN(C(=O)c1csc(-c3cccs3)n1)C2	-21%	35µM*
CC1(C)OC2CC(=O)OCC23C1CC(=O)C1(C)C3CC[C@@]2(C)[C@H](c3ccoc3)OC(=O)C3OC312 (some centres not stated)	-12%	2%
CCCCCCCC#Cc1ccccc1C=NS(=O)c1ccc(C)cc1 (configuration not stated)	8%[8.59 µM]	4%[8.59 µM]
CC[C@@]1([C@@H]2O[C@@H]([C@H]3O[C@@](O)(CO)[C@H](C)C[C@@H]3C)C[C@@H]2C)CC[C@H]([C@]2(C)CC[C@]3(C[C@H](O)[C@@H](C)[C@@H]([C@@H](C)[C@@H](OC)[C@H](C)C(=O)O)O3)O2)O1 (stereo in doubt)	2.8µM*!	4µM*!
OC1(c2cccnc2)CCN(Cc2ccc3c(c2)CN(Cc2ccc(Cl)cc2)CCO3)CC1	6%	4%
CCCC1([C@H](O)C/C=C/[C@H]2[C@H](O)CC(=O)[C@@H]2CCCCCCC(=O)OC)CCC1	u	-2%
Nc1c2c(nc3ccccc13)CCCC2	u	10µM*
Cc1csc(SCC(=O)NCC2Cc3cc(-c4cncnc4)ccc3O2)n1 (configuration not stated)	-9%	-3%
COC(=O)C[C@](O)(CCCC(C)(C)O)C(=O)O[C@@H]1C(OC)=CC23CCCN2CCc2cc4c(cc2[C@H]13)OCO4 (some centres not stated)	22µM*	u
CCN1C(=O)c2ccccc2C1Nc1ccc(OCCN2CCCCC2)cc1 (configuration not stated)	-10%	-23%
O=[N+]([O-])c1ccc(O)c([N+](=O)[O-])c1	0%	21%
O=[S+]1([O-])C[C@@H](N2CCN(CCO)CC2)[C@@H](COCc2ccccc2)N1	-16%	-10%
CC1OC(=O)C(C(C)C)NC(=O)C(C(C)C)OC(=O)C(C(C)C)NC(=O)C(C)OC(=O)C(C(C)C)NC(=O)C(C(C)C)OC(=O)C(C(C)C)NC(=O)C(C)OC(=O)C(C(C)C)NC(=O)C(C(C)C)OC(=O)C(C(C)C)NC1=O (configuration not stated)	0.13µM*	89µM*
CC(C)[C@H]1C(=O)N2CCC[C@H]2[C@]2(O)O[C@](NC(=O)[C@@H]3C[C@@H]4c5cccc6[nH]cc(c56)C[C@H]4N(C)C3)(C(C)C)C(=O)N12	-19%	7.1µM*
CC(C)(C)C1(O)CCN2CC3c4ccccc4CCc4cccc(c43)C2C1 (configuration not stated)	u	28µM*
NCCCC[C@H](NC(=O)[C@H](Cc1c[nH]c2ccccc12)NC(=O)[C@H](CC(=O)O)NC(=O)[C@H](Cc1cnc[nH]1)NC(=O)[C@H](CO)NC(=O)[C@H](Cc1c[nH]c2ccccc12)NC(=O)[C@H](Cc1cnc[nH]1)NC(=O)[C@@H]1CCC(=O)N1)C(=O)N1CCC[C@H]1C(=O)NCC(N)=O	5%	-7%
COc1ccc(C=C2c3ccccc3C(=O)c3ccccc32)cc1O	u	1µM*
C[C@@]12C(=O)OC(=O)[C@@]1(C)[C@@H]1CC[C@@H]2O1	-13%	4%
CC(C)(C)OC(=O)NCCCCC1=CC2=CC(=O)C(C)(OC(=O)c3ccco3)C(=O)C2=CO1 (configuration not stated)	5%	-5%
CN1CCN(CC(=O)N2c3ccccc3C(=O)Nc3cccnc32)CC1	-11%	-1%
COc1ccccc1[C@@H]1C(c2ccc(F)cc2)=NN(c2ccccc2)[C@H]1C(=O)N1CCOC1=O	-25%	-14%
SMILES	LASV entry inh	Marburg entry
O=C(NC(=O)c1c(F)cccc1F)Nc1cc(Cl)c(OC(F)(F)C(F)C(F)(F)F)cc1Cl (configuration not stated)	-9%	6%
CN1CC(=O)NC1=N	4%	4%
CCCCC(C)/C=C(C)/C=C(\C)C(=O)NC1=CC(O)(/C=C/C=C/C=C/C(=O)NC2=C(O)CCC2=O)C2OC2C1=O (configuration not stated)	7.1µM*	3.2µM*
Cc1nc(-c2ccc(-c3ccc(C(=O)N4CCc5cc6c(cc54)C4(CCN(C)CC4)CO6)cc3)c(C)c2)no1	28µM*	10µM*
CC12CC3(O)OC(O1)C1(COC(=O)c4ccccc4)[C@@H]3CC21O[C@@H]1O[C@H](CO)[C@@H](O)[C@H](O)[C@H]1O	9%	-16%
CNc1cc(OC)c(C(=O)N[C@H]2CCN(Cc3ccccc3)[C@H]2C)cc1Cl	u	18µM*
O[N+]1=CC=CCC1=S.On1ccccc1=S.[Zn]	3.5µM*	4.5µM*
CN(C)C(=O)c1ccc(-c2nc(Nc3ccc(F)cc3)c3ccccc3n2)cc1	-23%	-26%
COc1ccc(OC)c(CN2CCCC(c3nc(C)ncc3-c3ccc(F)cc3)C2)c1 (configuration not stated)	-22%	u
Cc1ccc(-c2ccc(C(=O)NCc3ccc(Cl)cc3)o2)c2ccccc12	u	-9%
CCC(C)[C@H]1O[C@]2(C=C[C@@H]1C)C[C@@H]1C[C@@H](C/C=C(\C)[C@@H](O[C@H]3C[C@H](OC)[C@@H](O[C@H]4C[C@H](OC)[C@H](NC(C)=O)[C@H](C)O4)[C@H](C)O3)[C@@H](C)/C=C/C=C3\CO[C@@H]4[C@H](O)C(C)=C[C@@H](C(=O)O1)[C@]34O)O2 (some centres not stated)	13µM*	8.9µM*
CN(CC[C@@H](Oc1ccc(-c2ccccc2)cc1)c1ccc(F)cc1)CC(=O)O	-19%	13%
O=[N+]([O-])c1ccc(F)c([N+](=O)[O-])c1	-16%	-4%
Oc1ccc2c3c1O[C@H]1c4oc5ccccc5c4C[C@@]4(O)C(C2)N(CC2CC2)CC[C@]314	u	14µM*
O=C(CCN1CCN(CCO)CC1)N1c2ccccc2Sc2ccc(C(F)(F)F)cc21	-15%	u
CC(=O)CC(c1ccccc1)c1c(O)c2cc(O)ccc2oc1=O (configuration not stated)	-18%	-19%
C=C1c2cccc(C(F)(F)F)c2O[C@H](C(=O)OCC)[C@@H]1CCCCCC	5%	6%
CC(N)Cc1c[nH]c2ccc(O)cc12 (configuration not stated)	-5%	-16%
CCC1CN(CC(=O)NCc2n[nH]c3c2CCCCC3)Cc2cc(OC)ccc2O1 (configuration not stated)	-20%	8%
COC(=O)C1CCN(Cc2ccc3c(c2)CN(C(=O)c2ccnn2C)CCO3)CC1	-5%	u
COC(=O)C1=CO[C@@H](C)[C@H]2CN3CCc4c([nH]c5ccccc45)[C@@H]3C[C@H]12	-5%[17.8 µM]	u
NC(=O)NC(=O)Cc1ccccc1	-2%	-18%
COc1ccc2ncn(-c3cc(OC(C)c4ccccc4C(F)(F)F)c(C(N)=O)s3)c2c1 (configuration not stated)	u	0.89µM*
O=S1(=O)N[C@H](Cc2ccccc2)COc2cccc(N3CCCC3)c21	10%	21%
O=S1(=O)CC(N2CCC(c3ccccc3)CC2)CN1C1CCCCC1 (configuration not stated)	8%	11%
O=[N+]([O-])c1ccc2c(c1)S(=O)(=O)C=C2	11µM*	6.3µM*
CCCSc1cc(OC)c(CCN)cc1OC	u	22µM*
Cn1c(-c2ccccc2)c(O)c(=O)c2ccccc21	x	35%[8.59 µM]
O=C1CSC2(CCN(CCCN3c4ccccc4Sc4ccc(Cl)cc43)CC2)N1	u	22µM*
C=CCN1C[C@H](C)N([C@@H](c2ccccc2)c2ccc(C(=O)N(CC)CC)cc2)C[C@H]1C	0%	12%
